Sampled rows, rich in hits. Any-hit rate of the full collection: about 6.9%.
SKKanGAS inh = inhibitors of SKKanGAS S. pyogenes growth in kanamycin (SK-promoter or general growth effect) | inhibition, % at 7.5 µM | hit rate 1.3% among 300,000 | BacTiter-Glo, 6 h;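 active = mean replicate score, as percent of positive control median, at least 50; inconclusive = mean below 50 but one replicate at or above 50; inactive = mean and every replicate below 50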;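 also: strain carries kanamycin resistance gene driven by streptokinase promoter and grows in 40 µg/ml kanamycin; loss of luminescence reflects streptokinase promoter inhibition or plain growth inhibition; 0% = median of DMSO wells and 100% = positive control at its reference dose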
MPTP inh = inhibitors of mitochondrial permeability transition pore; inhibition, % at 10 µM; hit rate 1.4% among 360,000; isolated mouse mitochondria, Ca2+ swelling absorbance, 30 min;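 active = inhibition of 50% or more, scaled per plate between neutral and stimulator controls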;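 also: 0% = DMSO wells given calcium and 100% = 1 mM EGTA wells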
Mdm2 MdmX PPI = inhibitors of human Mdm2/MdmX interaction. SaOS-2 split-luciferase Mdm2/MdmX complementation, luminescence. inhibition, % at 8 µM. hit rate 3% among 330,000;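 active = inhibition of at least 50% at 8 µM in the primary screen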
Beta cell apopt = beta cell apoptosis inhibition | INS-1E cytokine-induced death, ATP luminescence, 48 h; percent of positive-control rescue, neutral wells zero | protection from apoptosis, % (no concentration beside the values) | hit rate 0.8% among 300,000 | AID 435005;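 active = Every replicate reaches about 75%, or at least half do and their mean reaches it too, limit read from the data; inconclusive = At least half of replicates reach the limit but their mean does not; inactive = Under half of replicates reach the limit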;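 also: 0% = cytokine-treated negative control wells and 100% = positive control rescue; higher means more ATP so stronger rescue from cytokine killing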
CSC inhib = cancer stem cell inhibition. inhibition, % at 7.5 µM. hit rate 1.1% among 300,000. AID 2717. cancer stem cell-like cells viability, luminescence; in the data active = inhibition above about 75%; inconclusive = no clear call, values can overlap the other calls; tested in HMLE shEcad cells
NR3A LBD binder = modulates the human NR3A ligand-binding domain; NR3A LBD differential scanning fluorimetry, Tm shift; 0% = protein alone, 100% = glycine-bound protein; Tm shift relative to glycine control, % at 25 µM; hit rate 2.5% among 340,000; AID 1259313;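 active = melting temperature shift of at least 10% of the positive control shift, at one fixed dose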
* = called active by the depositor; ? = inconclusive; . = not tested or not shown.

SMILES	SKKanGAS inh	MPTP inh	Mdm2 MdmX PPI	Beta cell apopt	CSC inhib	NR3A LBD binder
CC(C)c1ccc(C(CC(=O)O)N2Cc3ccccc3C2=O)cc1 (configuration not stated)	0.1	0.6	18.3	-10.5	-7.6	2.7
COc1ccc(Cl)cc1NC(=O)CCN1C(=O)C2C3C=CC(C4CC34)C2C1=O (configuration not stated)	4.2	0.2	16.2	-4.1	-10.9	-1.1
Clc1ccc(Nc2ccc(Cl)nn2)cc1	0.1	6.8	-14.3	.	-11.2	24.3*
N#Cc1ccc(OCC(=O)N/N=C(\CCC(=O)O)c2cccs2)cc1	-1.4	0.8	16.4	-1.2	-9.9	1.0
Cc1ccc(O)c(CNc2cccc3cccnc23)c1	8.1	-0.8	11.3	102.4*	20.3	-3.7
CCCCc1ccc(NC(=S)N2CCN(C(=O)c3ccco3)CC2)cc1	-3.5	-0.6	20.4	-12.2	-7.0	-4.7
Oc1ccc(Cl)cc1CNc1cccc2cccnc12	56.7*	1.3	49.6	64.6	23.6	-1.2
O=C(Nc1cc([N+](=O)[O-])ccc1O)c1cccc([N+](=O)[O-])c1	8.7	3.1	4.9	5.9	-0.7	-4.4
C#CCOCCOCCOCCNc1nc(N2CCOCC2)nc(N2CCN(C(=O)CCCCCCCCCCNC(=O)[C@@H](CCC(=O)O)n3cc(CCCCCN)nn3)CC2)n1	.	8.2	29.6	-5.9	-11.5	0.5
COc1ccccc1CNC(=O)c1ccccc1OCc1ccc(F)cc1	2.4	0.5	14.0	9.0	0.7	22.8*
N#CC1=C(N)Oc2c(ccc3cccnc23)C1c1cccnc1 (configuration not stated)	-0.5	-2.1	28.6	98.7*	68.0	-2.6
Cc1cnc(NC(=O)c2cc3c(s2)CCCC3)s1	19.8	1.5	13.3	12.3	19.4	22.8*
CC(C)OC(=O)N(C)C[C@@H]1OCc2cnnn2CCCC(=O)N([C@H](C)CO)C[C@@H]1C	.	0.0	.	.	.	.
Cc1cc(NC(=O)COC(=O)C2=NN(c3ccccc3)C(=O)CC2)c([N+](=O)[O-])cc1C	.	0.1	15.3	-3.6	-11.0	-1.2
Cc1cc(C)cc(NS(=O)(=O)c2ccc(NC(=O)C3CCCCC3C(=O)O)cc2)c1 (configuration not stated)	4.6	-3.9	-10.2	-2.1	5.1	-0.7
COC(=O)[C@]1(C)N[C@H](CN(C)C(=O)Nc2ccc(F)cc2)[C@@H]2C(=O)N(C)C(=O)[C@@H]21	.	-0.7	19.2	-5.9	.	0.8
COc1ccc(NC(=S)N(CCC(C)C)C2CCN(C(C)C)CC2)cc1Cl	-0.9	0.3	25.8	-7.1	11.8	19.2*
COc1ccc(S(=O)(=O)N(C)C)cc1NC(=O)CN1C(=O)NC2(CCCC2)C1=O	-0.4	-0.1	11.5	-1.6	3.5	2.0
Cc1ccc(S(=O)(=O)N2CCc3c2cc([N+](=O)[O-])cc3[N+](=O)[O-])cc1	11.6	1.5	1.6	6.9	21.4	-1.1
N#Cc1c(-c2c(Cl)cccc2Cl)noc1/C=C/Nc1ccc(C(=O)O)cc1	58.8*	2.1	38.4	-10.0	-16.2	-11.5
CSc1ccc(/C=C/C(=O)c2ccc(O)cc2)cc1	-4.0	14.2	-39.6	-1.2	43.7	10.9*
CS(=O)(=O)c1ccc(Oc2ccc(-c3nnco3)cc2)c([N+](=O)[O-])c1	-0.7	-4.0	22.7	-7.9	.	-0.2
CC1CCCN(c2ccc(/C=C(\C#N)c3nn(-c4ccccc4)c(N)c3C#N)cc2[N+](=O)[O-])C1 (configuration not stated)	35.2	12.4	8.7	21.7	-3.4	11.6*
CCOc1ccccc1N1CCN(C(=O)CCNS(=O)(=O)c2ccccc2F)CC1	-6.1	-1.1	25.3	2.6	-14.5	40.7*
Cc1ccc(-c2noc(Cn3cc(S(=O)(=O)N4CCCC4)ccc3=O)n2)cc1	.	0.9	-14.8	2.0	.	-3.6
SMILES	SKKanGAS inh	MPTP inh	Mdm2 MdmX PPI	Beta cell apopt	CSC inhib	NR3A LBD binder
CC(C)c1ccc(NC(=O)COC(=O)CSc2nnc(N)s2)cc1	-0.8	-4.0	2.4	-4.6	0.2	13.0*
CC(=O)Nc1ccc(C(=O)Nc2ccc(S(=O)(=O)N3CCOCC3)cc2)cc1	-1.9	-1.0	11.3	-3.8	-0.5	31.4*
Cc1ccc(-c2cc(C(=O)N/N=C/C(Br)=C/c3ccccc3)n[nH]2)o1	4.7	0.5	46.8	41.9	-5.5	29.0*
Cc1oc(C(C)(C)C)cc1C(=O)N1CCN(C(c2ccccc2)c2ccccc2)CC1	63.3*	1.8	19.2	13.5	48.6	1.4
Cc1nc2ccccc2c2oc(C(=O)NCCCN3CCCC(C)C3)cc12 (configuration not stated)	0.6	-0.2	24.6	14.7	-6.9	-1.3
CCc1ccc2c(c1)C(=O)c1ccccc1C2=O	-18.7	1.4	-57.9	-16.4	-9.3	17.6*
N#Cc1cccc(N=c2ssnc2Cl)c1	-0.1	.	23.0	.	.	26.9*
Nc1c(Cl)ncnc1N/N=C/c1ccccn1	.	.	.	118.6*	102.0*	-1.5
CCc1ccccc1-n1c(SCC(=O)NC)nnc1-c1ccco1	5.1	1.5	-7.1	-1.4	-2.4	1.6
COC(CNc1ccc([N+](=O)[O-])c(NCC(OC)OC)c1C#N)OC	8.0	3.6	-21.2	2.1	-22.7	-0.2
Cc1ccc(NC(=O)c2ccc(NS(=O)(=O)c3c(C)noc3C)cc2)cc1C	7.7	-3.1	23.5	-1.2	-10.8	30.1*
COc1ccc(S(=O)(=O)NCC(c2ccc(F)cc2)N2CCN(C)CC2)cc1 (configuration not stated)	50.1*	0.6	32.9	-2.3	.	1.6
Cc1cc(C)cc(NS(=O)(=O)c2ccc(NC(=S)NC(=O)c3cccs3)cc2)c1	76.6*	2.7	9.5	3.7	49.9	23.6*
O=C(Nc1ccc(C2SCCS2)cc1)c1ccccc1	3.0	0.2	-84.5	2.7	2.0	14.8*
Cn1nc(CC(=O)Nc2ccc3c(c2)OCCO3)c2ccccc2c1=O	-0.6	33.4	30.7	75.4*	1.2	-0.2
COc1ccccc1NC(=O)COC(=O)CCC1CCCC1	.	-0.1	17.7	-2.6	-2.9	4.0
CCOc1cccc(C2C(C#N)=C(N)Oc3cc(C)[nH]c(=O)c32)c1OCC (configuration not stated)	-10.8	0.8	26.5	-12.4	-5.0	0.5
CCOc1ccc(/C=N/NC(=O)CN2CCCCC2)cc1OCC	4.0	2.0	11.3	14.4	24.7	3.0
O=C(NCc1ccccc1F)Nc1nnc([C@@H]2C[C@H](O)[C@@H](CO)O2)s1	.	-1.8	.	.	.	.
O=C(c1ccccc1)c1ccc(OCCCCN2CCCCC2)cc1	-2.0	-0.1	3.6	2.2	35.4	-17.0
COc1ccc(S(=O)(=O)N2CCCC2=O)cc1N(C)S(C)(=O)=O	2.7	0.8	-8.6	.	.	-3.7
